Screens (PubChem BioAssay)
IL-1B inflam inh – inhibitors of inflammasome signaling (IL-1 beta secretion); 360,000 compounds, 4.7% hits; activity change, % at 57.5 µM; THP-1 LPS/ATP IL-1B secretion, AlphaLISA, 16 h; hits give low values; in the data active = activity change below about -50%; inconclusive = mostly about -30% to -49%
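Secreted IL-1B measured by AlphaLISA bead assay after 16 h compound exposure of THP-1 cells; compounds (final up to 57.5 uM) added 1 h before LPS (250 ng/mL) and ATP (1.25 mM) stimulation; lower signal means less secretion.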
TDP1 cell noCPT – qHTS for Inhibitors of human tyrosyl-DNA phosphodiesterase 1 (TDP1): qHTS in cells in absence of CPT; DT40 Tdp1-/- hTDP1 cells, no CPT, ATP luminescence, 48 h; Potency, µM (doses to about 46.2 µM), without a hit: at the top dose activity change, negative = growth inhibition, hits mostly inhibitors; 420,000 compounds, 15% hits; AID 686978, 2013; also: potency is read from the fitted curve at half-maximal effect; nearly all actives have a fitted effect of over 55% in size
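A cellular qHTS used chicken DT40 cells lacking endogenous Tdp1 but carrying stably transfected human TDP1. Compounds were applied without camptothecin, and cell growth kinetics were judged by ATP-dependent luminescence after ≥48 hr.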
HT1080 IDH1KD tx – HT-1080 IDH1 knockdown cell toxicity (counter line). Potency, µM (doses to about 46.1 µM), inactives show at the highest dose activity, negative = toxicity, actives largely listed as cytotoxic. AID 686971. 360,000 compounds, 2% hits. HT-1080 IDH1 knockdown viability, ATP luminescence, 48 h;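 also: potency is read from the fitted curve at half-maximal effect; 0% = DMSO wells and -100% = cell-free medium wells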
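% activity derives from luminescence (CellTiter-Glo), normalised to DMSO and no-cell wells. HT-1080-IDH1KD cells, 750/well, had 48 h compound exposure at 37 °C.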
ELG1 DNA repair – blocks ELG1-dependent DNA repair in HEK293T cells | 330,000 compounds, 2.3% hits | Potency, µM (highest dose often 46.1 µM), for the others: top-dose activity change, negative = inhibition, actives largely listed as inhibitors | HEK293T ELG1-luciferase reporter, luminescence, 16 h; DNA damage induced by 5-fluorouridine; also: potency is read from the fitted curve at half-maximal effect; nearly all actives have a fitted effect of over 55% in size
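Overnight (16 hr) co-exposure of 2,000 cells/well to 5-fluorouridine and compound at 37 °C preceded detection. Luciferase was quantified via ONE-Glo luminescence; loss of signal denotes inhibition.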
HT1080-NT tox – kills 2HG-producing HT-1080-NT fibrosarcoma cells; HT-1080-NT fibrosarcoma viability, CellTiter-Glo ATP luminescence, 48 h; Potency, µM (titrated, usually from 46.1 µM), inactives show at the highest dose activity, negative = less viability, actives largely listed as cytotoxic; 360,000 compounds, 1.6% hits; AID 686970;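 also: NT is the 2HG producing partner of a matched IDH1 knockdown line; potency is read from the fitted curve at half-maximal effect; 0% = DMSO-treated cells and -100% = media-only wells without cells; nearly all actives have a fitted effect of over 55% in size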
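Fibrosarcoma NT cells, 750 per well in 5% FBS RPMI, were exposed to compound for 48 hours. Viability: CellTiter-Glo luminescence.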
DT40 TDP1 CPT – DT40-hTDP1 cell growth loss with CPT; chicken DT40 Tdp1-/-;hTDP1 cells + 20 nM CPT, ATP luminescence, 48 h; 420,000 compounds, 12% hits; Potency, µM (highest dose often 46.2 µM), inactives show top-dose activity change, negative = growth inhibition, most hits filed as inhibitors; also: potency is read from the fitted curve at half-maximal effect; nearly all actives have a fitted effect of over 55% in size
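Cell growth measured by CellTiter-Glo luminescence after a minimum 48 h, 37 C compound exposure with 20 nM CPT in Tdp1-knockout DT40 cells stably expressing hTDP1, seeded 400/well; qHTS titration format.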
Starred values were filed as active, the others as inactive; ? = inconclusive; . = not tested or not shown; [ ] = dose if it differs, or a comment. Only some compounds are listed: those with a hit (about 19% of all), similar ones and a draw of the others. Unless noted, calls follow the shape of the dose curve; as a rule, active = well fitted curve in the direction sought with a large enough effect; inconclusive = small, poorly fitted or top-dose-only effect, or another doubt; inactive = no such curve, though single readings can be large; an effect the other way counts as inactive or inconclusive. Unless noted, % is scaled to controls: 0 for no effect and ±100 for the full control effect.

SMILES	IL-1B inflam inh	TDP1 cell noCPT	HT1080 IDH1KD tx	ELG1 DNA repair	HT1080-NT tox	DT40 TDP1 CPT
O=C(CSc1nc(N2CCCCC2)nc(N2CCCCC2)n1)N1CCN(c2ccccc2)CC1	-13	16µM*	-11%	?	-13%	23µM*
CC(C)c1nn2c(=O)cc(COC(=O)c3ccc(NC(=O)C4CCCCC4)cc3)nc2s1	.	21µM*	.	.	.	?
O=S(=O)(Nc1ccc(-c2ccc(N3CCCCCC3)nn2)cc1)c1cccc(C(F)(F)F)c1	.	?	.	.	.	15µM*
CCCS(=O)(=O)c1c(S(=O)(=O)CCC)c2cnccn2c1C(=O)c1ccc(CC)cc1	-12	?	-7%	-10%	-8%	3%
COc1ccccc1CNC(=O)CCCn1c(=O)c2cccn2c2ccccc21	.	29µM*	.	.	.	?
CCOC(=O)/C=c1/s/c(=C/c2ccc3cc(OC)ccc3c2)c(=O)n1CC(=O)NCc1ccc2c(c1)OCO2	20	9.2µM*	5%	.	0%	5.8µM*
COC(=O)c1cc(S(=O)(=O)NCCN2CCOCC2)cn1C	-5	24%	12%	14%	11%	8%
CC(C)(C)NC(=O)C(c1cccc2ccccc12)n1c(=O)c(-c2cc3ccccc3[nH]2)nc2ccccc21 (stereo not given)	138	?	?	.	-29%	?
O=C1CCC(c2ccc(-n3ccnc3)cc2)=NN1	9	-3%	-4%	.	-2%	-24%
Cc1ccc(Nc2nc(N3CCOCC3)nc(N3CCOCC3)n2)cc1C	-60*	13µM*	-9%	?	1%	13µM*
Cc1onc(-c2ccccc2)c1C(=O)NC1CC1	7	-9%	5%	-2%	4%	7%
Cc1cc(=O)[nH]c(N2CCCNCC2)n1	0	-13%	8%	-1%	3%	-29%
O=C(CNC(=O)N1CC(=O)Nc2ccccc21)NCCc1c[nH]c2ccccc12	-22	0%	-3%	3%	-2%	-3%
COc1ccc(C2c3[nH]c4ccccc4c3C[C@H]3C(=O)N(C4CCN(Cc5ccccc5)CC4)CC(=O)N23)cc1OC (stereo not given in full)	-24	?	-27%	-7%	?	21µM*
CCOC(=O)C1=CCN(S(=O)(=O)c2ccccc2)C1c1ccc(C)cc1 (stereo not given)	19	-27%	0%	.	1%	-2%
Cc1ccc2oc(=O)c(/C=C(\O)C(C)(C)C)nc2c1	33	-6%	-25%	-6%	-23%	-13%
COc1cccc(NC(=O)c2sc3nc(C)c(C(=O)Nc4ccc(C)cc4C)c(-c4ccccc4Cl)c3c2N)c1	.	?	.	.	.	-24%
CC(C)CCNC(=O)Cc1ccc(Nc2nc(=S)[nH]c3ccccc23)cc1	-65*	?	2%	-1%	-4%	-18%
O=C(Cc1ccccc1)Nc1sc2c(c1C(=O)Nc1ccc(Br)cc1)CCCC2	.	21µM*	.	.	.	12µM*
COCCOC(=O)c1[nH]c2c(c1C)C(=O)CC(c1cc(OC)ccc1OC)C2 (stereo not given)	36	2.6µM*	12µM*	-11%	12µM*	2.9µM*
CCn1c(=O)c(=O)n(CC)c2cc(N3CCCCC3)c(NC(=O)c3cccc(OC)c3)cc21	.	-24%	.	.	.	-1%
CCOC(=O)c1c(NC(=O)N/N=C/c2ccc(O)c(OC)c2)sc(C(C)=O)c1C	.	.	.	4.6µM*	.	.
Cc1cccc(C(=O)Nc2nnc(-c3ccco3)o2)c1	-3	10µM*	-25%	22%	-17%	23µM*
Cc1ccc2nc(N3CC(=O)Nc4ccccc43)nc(-c3ccccc3)c2c1	30	?	16µM*	-21%	18µM*	?
Cc1ccc(-n2c(C)cc(/C=N/NC(=O)Cn3c4ccccc4c(=O)c4ccccc43)c2C)cc1	-10	?	?	-19%	-3%	?
SMILES	IL-1B inflam inh	TDP1 cell noCPT	HT1080 IDH1KD tx	ELG1 DNA repair	HT1080-NT tox	DT40 TDP1 CPT
Cc1ccc(-n2nc(CO)c(C(=O)NCc3cccs3)n2)cc1C	.	-15%	.	.	.	-25%
Cc1ccc(C2=Nc3ccccc3N=C(c3ccc(F)cc3)C2)c(O)c1	.	?	.	.	.	-21%
O=C(CNC(=O)c1ccccc1)OCC(=O)c1ccc2ccccc2c1	.	-4%	.	.	.	-12%
CCc1ccc(-c2cc(C(=O)O)c3ccccc3n2)s1	26	?	-11%	?	-19%	-13%
O=C(CN1c2cccc3cccc(c23)S1(=O)=O)Nc1ccccc1	17	?	3%	-15%	-21%	?
Cc1ccc2ncnc(Oc3ncccc3[N+](=O)[O-])c2c1	0	6.5µM*	-6%	?	-5%	5.8µM*
Cc1ccc(NS(=O)(=O)c2ccc3c(c2)CCCN3C(=O)C2CCC2)cc1Cl	.	23µM*	.	.	.	?
CCOC(=O)c1cc(OCc2csc(-c3ccccc3)n2)cc(C(=O)OCC)c1	.	-27%	.	.	.	-27%
CN(CC(=O)Nc1ccc(Cl)cc1)CC(=O)Nc1ccc(C(N)=O)cc1	9	-18%	-12%	-16%	-20%	-16%
CC(C)(C)S(=O)(=O)N1C[C@@H]2CC/C=C\C/C=C\2[C@H]1CCO	11	8.2µM*	2%	.	7%	13µM*
CCOc1ccc2nc(SC3CC(=O)N(c4ccccc4)C3=O)sc2c1 (stereo not given)	6	3.7µM*	?	?	?	2.9µM*
CN(Cc1cnc2ccccn12)C1CCN(c2cccc(NC(=O)c3cccnc3)c2)CC1	.	?	.	.	.	5%[9.04 µM]
Cc1ccc(OCC(=O)Nc2nnc(S(=O)(=O)N3c4ccccc4CC3C)s2)cc1 (stereo not given)	.	-45%	.	.	.	?
COc1ccc(CCN(C)C(=O)CSc2ncnc3sccc23)cc1OC	19	?	10%	0%	-17%	?
CCSc1nnc(-c2cccc(S(=O)(=O)N(CC)CC)c2)n1Cc1ccccc1	-26	18µM*	-16%	23µM*	?	11µM*
COc1ccc(CCNC(=O)Cc2ccsc2)cc1	0	10%	7%	0%	28%	-3%
CC1Cc2ccccc2N1C(=O)CSc1nnc(CNc2ccccc2)o1 (stereo not given)	17	?	-11%	-5%	7%	-15%
CC(C)Cn1c(N)c(C(=O)COC(=O)CCc2nc3ccccc3c(=O)[nH]2)c(=O)n(C)c1=O	15	-20%	-9%	?	-2%	?
